Measurements taken from PubChem BioAssay AID778 (Sanford-Burnham Center for Chemical Genomics, 2007).
About 20,000 (21%) of roughly 96,000 compounds were called active.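 The calls were made as follows: active = CYP2C19 inhibition above a set limit at 5 µM in the primary screen (cut at about 50% in these data); inactive = the rest.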 These entries were drawn from the full list.

molecular target: Cytochrome P450 2C19 (Homo sapiens) (UniProt P33261); experiment: blockers of cytochrome P450 2C19 activity – biochemical, luminescence, ADME assay, primary screen (AID 778); conditions: CYP2C19 Supersomes, luciferin-H EGE luminescence, 30 min; at 5 µM; active compounds read high;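 also: plate controls were negative control wells for no effect and 2.5 mM tranylcypromine positive control for full effect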
Sequence (P33261 whole entry, looked up): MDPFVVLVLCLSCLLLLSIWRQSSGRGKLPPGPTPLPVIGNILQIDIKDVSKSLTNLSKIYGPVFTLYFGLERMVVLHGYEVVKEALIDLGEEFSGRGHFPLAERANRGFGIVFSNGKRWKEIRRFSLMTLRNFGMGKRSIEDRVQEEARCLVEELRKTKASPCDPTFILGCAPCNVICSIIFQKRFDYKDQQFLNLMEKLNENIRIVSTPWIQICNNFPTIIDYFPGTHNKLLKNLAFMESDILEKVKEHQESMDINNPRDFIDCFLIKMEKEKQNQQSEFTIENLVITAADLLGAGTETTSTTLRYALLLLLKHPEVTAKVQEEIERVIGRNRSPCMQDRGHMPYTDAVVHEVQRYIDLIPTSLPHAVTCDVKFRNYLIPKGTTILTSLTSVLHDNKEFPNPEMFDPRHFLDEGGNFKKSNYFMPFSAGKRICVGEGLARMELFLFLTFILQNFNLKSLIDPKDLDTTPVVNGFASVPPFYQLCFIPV

inhibition, active:
N#CC1=C(N)OC2=C(C(=O)CCC2)C1C1CC=CCC1 (configuration not stated) 61.1%
CCn1c(Cc2ccccc2)nnc1SCc1nc2ccccc2c(=O)[nH]1 70.3%
COc1ccccc1N1CCN(C(=O)c2cc3c(-c4ccc(Cl)cc4)nn(C)c3s2)CC1 74.1%
Cc1ccsc1CNn1cnnc1SCc1ccccc1F 83.4%
COC(=O)Nc1ccc(S(=O)(=O)N(C)CC(F)(F)C(F)F)cc1 58.8%
COc1cc(OC)c(-n2c(C)cc(C=O)c2C)cc1Cl 93.2%
O=C(CSc1nnnn1C1CCCC1)Nc1ccc2c(c1)OCCO2 68.5%
CCOC(=O)CN(C(=O)CN1CCOCC1)c1ccc(Br)cc1 64.6%
Cc1cc(C)n(C(=O)c2ccc(C)c(S(=O)(=O)N3CCOCC3)c2)n1 68.7%
Cc1cc(C)c2cc(CN(Cc3cccs3)Cc3nnnn3CC3CCCO3)c(=O)[nH]c2c1 (configuration not stated) 84.5%
Cc1c(C(=O)CN2CCOCC2)[nH]c2ccccc12 56%
O=C(CCNS(=O)(=O)c1ccccc1C(F)(F)F)NCc1ccc2c(c1)OCO2 84.6%
Cc1ccc(C)n1-c1ccncc1 56.5%
O=C(CCn1c(SCC(=O)c2ccccc2)nc2ccccc2c1=O)NCc1ccc(F)cc1 60.5%

inhibition, inactive:
CCn1c2ccccc2c2cc(NC(=S)N3CCOCC3)ccc21 11.1%
COCCNC(=O)C(c1ccc(C)o1)N(Cc1cccs1)C(=O)c1snc(C(N)=O)c1N (configuration not stated) 2.1%
CCOC(=O)N1CCN(Cc2nc3c(c(=O)n(C)c(=O)n3C)n2Cc2ccccc2)CC1 30%
CN1CCCN(S(=O)(=O)c2ccc3c(c2)OCCO3)CC1 -1.5%
Cc1cc(-c2ccccc2)nc(N2CCC(C(=O)NC34CC5CC(CC(C5)C3)C4)CC2)n1 8.2%
CCc1ccc(N(CC)c2ncnc3nc[nH]c23)cc1 14.9%
O=C(c1cccs1)N1CCC(c2nc3ccccc3s2)CC1 35.6%
Cc1csc(=NC(=O)c2ccccc2)n1CCO 49.7%
O=S(=O)(NCc1ccccc1Cl)c1cnc[nH]1 22.3%
CC12COC3(C(=O)Nc4ccc(Cl)cn4)CC1CCC32C (configuration not stated) 16.5%
Cc1ccc2nc(SCc3nnc(-c4ccccc4[N+](=O)[O-])o3)c(C#N)cc2c1 17.1%
CC(C)C(NC(=O)c1ccc(Cl)cc1)C(=O)O (configuration not stated) -19.4%
CCc1c(C)nc2cc(C)[nH]n2c1=O -0.7%
Cc1ccc(C(=O)N(CN2CCCC2=O)c2ccc(F)cc2)cc1 -14.3%
CNC(=O)CSc1nnc(CCc2ccccc2)n1-c1ccccc1 -8.1%
CCCSc1nsc(N)n1 15.5%
COc1cccc(NC(=O)C2CCCN2C(=O)OCc2ccccc2)c1 (configuration not stated) 33.1%
O=C(Nc1nccs1)C1CCN(S(=O)(=O)c2ccc(Cl)c(C(F)(F)F)c2)CC1 36.3%
CNC(=S)N1N=C(c2ccccc2)CC1c1ccc(Br)cc1 (configuration not stated) 29.6%
O=c1ccc2cc(S(=O)(=O)N3CCN(c4ccccc4)CC3)ccc2o1 1.3%
CC(NC(=O)Nc1ccccc1)c1ccccc1 (configuration not stated) 24.8%
COc1ccccc1CCNC(=O)c1cnccn1 22.6%
CC(C)(C)NS(=O)(=O)c1ccc(NC(=O)NC2CCCCC2)cc1 8%
O=C(CN1C(=O)C2C3C=CC(C3)C2C1=O)NCCc1ccccc1Cl (configuration not stated) 23.5%
COC(=O)c1sc2ncccc2c1OCc1ccc(Cl)cc1Cl -1.5%
C=C(C)COc1ccc(-c2n[nH]c(C)c2-c2ccccc2OC)c(O)c1 43.5%
O=C(O)CSC(NC(=O)c1cccnc1)(C(F)(F)F)C(F)(F)F -13.3%
CCCCc1cc(=O)oc2cc(C)cc(OCc3nn[nH]n3)c12 11.2%
COCCN(C(=O)c1ccco1)c1nnc(-c2ccc(OC)cc2)s1 24%
O=C(CSc1nnc(-c2c[nH]c3ccccc23)o1)c1ccccc1 16.6%
CN(C)/C=C/C(=O)c1ccccc1F -7%
CCOC(=O)c1sc(NC(=O)CSc2ncccn2)c(C#N)c1C 6.5%
CCOC(=O)N1CCN(C(=O)c2ccc3c(c2)N(Cc2ccc(C)cc2)CCS3)CC1 30%
Cc1cc(=O)[nH]c(SCC(N)=O)c1C#N -8.9%
CCOC(=O)C1=C(CSc2nccn2C)NC(=O)NC1c1ccc(OC)cc1 (configuration not stated) 31.3%
O=C(NCc1cn2ccsc2n1)Nc1cccc(Cl)c1 13.3%
O=c1[nH]nc(Cc2ccccn2)c2ccccc12 -0.8%
CSCCC(NC(=O)C1CCC(C)CC1)C(=O)NCc1ccco1 (configuration not stated) 8.2%
O=C(O)c1ccccc1NC(=S)NC(NC(=O)c1ccccc1[N+](=O)[O-])C(Cl)(Cl)Cl (configuration not stated) 2%
O=C1CCCC2=C1C(c1cccs1)n1nc(SCc3ccccc3)nc1N2 (configuration not stated) -10.3%
CC(C)(C)c1csc(NC2=NS(=O)(=O)c3ccccc32)n1 0.4%
Cc1cc(/C=N/n2cnnc2)c(C)n1-c1cccc(C(=O)O)c1 24.9%
CCN(CC)CCNC(=O)CCCCCn1c(=O)[nH]c2cc(C(=O)OC)ccc2c1=O 0%
O=C(NC1CCCCC1)N1CCc2[nH]c3ccccc3c2C1 44.1%
COc1ccc(C2=Nc3cc(C)ccc3OC2)cc1 13%
c1cnc(NC2C3CC4CC(C3)CC2C4)nc1 (configuration not stated) 26%
Cc1ccc(NC(=O)c2ccc(CSc3ncnc4nc[nH]c34)cc2)c(C)c1 11.8%
Cc1nnc(NC(=O)CSc2nc(C3CCCCC3)nc3ccccc23)s1 -1.4%
